Rows were chosen to be rich in hits. Some 12% of all compounds tested hit in one or more screens of this group.
HP1b chromo inh: HTS for Inhibitors of HP1-beta Chromodomain Interactions with Methylated Histone Tails; AlphaScreen HP1-beta / biotin-H3K9me3 peptide binding; Potency, µM (titrated, usually from 114 µM), without a hit: at the top dose activity change, negative = inhibition, actives largely listed as inhibitors; hit rate 0.56% among 390,000; AID 540317, 2011; further: nearly all actives have a fitted effect of over 70% in size
Target sequence (P83916 whole entry, looked up): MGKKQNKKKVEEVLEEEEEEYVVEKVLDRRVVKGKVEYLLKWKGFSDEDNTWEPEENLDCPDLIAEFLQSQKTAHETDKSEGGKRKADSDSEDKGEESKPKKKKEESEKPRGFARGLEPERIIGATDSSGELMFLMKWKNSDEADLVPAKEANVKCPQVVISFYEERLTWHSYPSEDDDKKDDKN
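Compound inhibition of the preformed complex between 50 nM HP1-beta and 50 nM biotinylated H3K9me3 peptide was read by AlphaScreen. Buffer was PBS pH 7.4 with 0.01% Tween-20. Incubations ran 30 min at room temperature, with 10 ug/mL donor/acceptor beads.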
Sfp inh: qHTS Assay for Inhibitors of Bacillus subtilis Sfp phosphopantetheinyl transferase (PPTase) | 4'-phosphopantetheinyl transferase ffp (Bacillus subtilis), Q9F4F7 | Biochemical Sfp PPTase activity, qHTS | Potency, µM, without a hit: largest response in the series, negative = inhibition, actives largely listed as inhibitors | hit rate 3.5% among 310,000;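 further: the enzyme is Sfp with the accession as filed and its product quenches rhodamine fluorescence; 0% = enzyme reaction without inhibitor and -100% = no enzyme wells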
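Fluorescence-quenching assay with 15 nM Sfp, 5 uM rhodamine-CoA and 12.5 uM BHQ-2-labelled ybbR peptide in pH 7.6 Hepes/MgCl2 buffer. Enzyme was pre-incubated with compound for 15 min at room temperature. Rate was taken from the 30-min fluorescence change (525/598 nm).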
PLK1 PBD block: qHTS for Inhibitors of PLK1-PDB (polo-like kinase 1 - polo-box domain): Primary Screen; Serine/threonine-protein kinase PLK1 (Homo sapiens), P53350; Plk1 PBD binding of FITC phosphopeptide, fluorescence polarization; Potency, µM, for inactives: max response, negative = inhibition, most hits filed as inhibitors; hit rate 2.8% among 360,000; AID 720504, 2013; further: series mostly up to about 57 µM; on the % scale 0 is the no-effect control and ±100 the full control effect; nearly all actives have a fitted effect of over 65% in size
BAZ2B block: qHTS Assay for Inhibitors of BAZ2B; Bromodomain adjacent to zinc finger domain protein 2B (Homo sapiens), Q9UIF8; AlphaScreen BAZ2B-H3K14Ac peptide displacement; Potency, µM (doses to about 114 µM), inactives show at the highest dose activity change, negative = inhibition, usual class: inhibitors; hit rate 4.4% among 360,000; AID 504333, 2011; further: on the % scale 0 is the no-effect control and ±100 the full control effect; nearly all actives have a fitted effect of over 60% in size
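AlphaScreen luminescence quantifies BAZ2B engagement of H3K14Ac peptide; the protein and biotinylated peptide are both at 50 nM final, buffer PBS pH 7.4 with 0.01% Tween-20, all steps at room temperature.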
G9a inh: qHTS Assay for Inhibitors of Histone Lysine Methyltransferase G9a | Histone-lysine N-methyltransferase EHMT2 (Homo sapiens), Q96KQ7 | G9a H3K9 monomethylation, AlphaScreen, 2 h | Potency, µM (highest dose often 102 µM), for the others: top-dose activity, negative = inhibition, usual class: inhibitors | hit rate 8.8% among 350,000; further: on the % scale 0 is the no-effect control and ±100 the full control effect; nearly all actives have a fitted effect of over 75% in size
Target sequence (Q96KQ7 913-1193 limits assumed): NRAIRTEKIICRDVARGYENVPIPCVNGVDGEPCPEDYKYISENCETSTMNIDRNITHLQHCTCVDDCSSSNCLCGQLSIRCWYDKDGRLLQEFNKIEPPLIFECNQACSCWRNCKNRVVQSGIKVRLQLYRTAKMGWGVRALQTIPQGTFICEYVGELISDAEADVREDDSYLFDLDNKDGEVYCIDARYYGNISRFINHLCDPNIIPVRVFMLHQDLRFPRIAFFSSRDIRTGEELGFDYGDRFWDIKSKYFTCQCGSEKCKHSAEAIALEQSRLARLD
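Enzyme 20 nM + cpd, 15 min RT; add b-H3K9 pep 500 nM / SAM 20 uM; 2 h RT; anti-H3K9me1 Ab 0.5 ug/mL + SA donor / anti-rabbit acceptor beads 20 ug/mL each, 10 min; AlphaScreen read.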
JMJD2A Tudor inh: qHTS Assay for Inhibitors of JMJD2A-Tudor Domain. AID 504339, 2011. Potency, µM (doses to about 114 µM), inactives show top-dose activity change, negative = inhibition, most hits filed as inhibitors. hit rate 4.4% among 390,000. AlphaScreen JMJD2A-Tudor / H3K4me3 peptide binding; further: on the % scale 0 is the no-effect control and ±100 the full control effect; nearly all actives have a fitted effect of over 50% in size
* hit, by the source's call; ? = inconclusive; / = no result given; [ ] = remark or other dose. The call rests on the fitted dose curve; in most records, active means well fitted curve in the direction sought with a large enough effect; inconclusive means small, poorly fitted or top-dose-only effect, or another doubt; inactive means no such curve, though single readings can be large; an effect the other way counts as inactive or inconclusive. Potency means the concentration at half of the fitted maximal effect.

SMILES	HP1b chromo inh	Sfp inh	PLK1 PBD block	BAZ2B block	G9a inh	JMJD2A Tudor inh
CCn1nc(C)c(CNC(=O)c2cc(COc3ccc(C)nc3)on2)c1C	27%	6%	0%	-1%	/	-10%
COc1ccc(NC(=O)C2=CC(c3ccc4c(c3)OCO4)=NS(=O)(=O)N2C)cc1	73%	/	/	?	?	-25%
CN(C)c1ccc(N2C(=O)CC(Sc3ccccc3C(=O)O)C2=O)cc1 (stereo not given)	25%	45µM*	-15%	?	1.4µM*	?
COCCN(CCOC)C(=O)C12CCC(C)(C(=O)C1)C2(C)C (stereo not given)	10%	12%	-4%	-5%	50µM*	-10%
CC(NCC(O)COc1ccccc1)C1COc2ccccc2O1 (stereo not given)	23%	8%	1%	-17%	-11%	-7%
CCOC(=O)c1ccc(N2C(=O)CC(Sc3nnc(C)s3)C2=O)cc1 (stereo not given)	-23%	45µM*	?	-12%	10µM*	50µM*
Cc1cc(C)n(-c2ccc([N+](=O)[O-])cc2-c2nn[nH]n2)n1	28%	79µM*	3%	?	?	-28%
CCOc1ccccc1NC(=O)CCS(=O)(=O)c1ccc(OC)cc1	27%	12%	-4%	6%	-38%	-1%
CCCOc1ccc(C(=O)Nc2nc(C)c(Cc3ccc4c(c3)OCO4)s2)cc1	23%	?	-25%	-25%	-4%[59 µM]	-18%
Cc1ccccc1OCCC(=O)N1CCN(S(=O)(=O)c2ccc(Cl)cc2)CC1	34%	/	-1%	-28%	45µM*	-18%
COc1ccccc1/C=C/C=N/Nc1cccc(C(=O)O)c1	-22%	-8%	-29%	-33%	-4%	?
c1ccc(CCNCc2ccco2)nc1	10%	/	-3%	/	/	-25%
Cc1cccnc1NC(=O)Cn1nc(-c2ccccc2)oc1=S	6%	-31%	24µM*	21%	50µM*	79µM*
Cc1ccc(S(=O)(=O)N2CCC[C@H]2C(=O)OCC(=O)N2CCc3ccccc32)cc1	30%	/	1%	/	/	-8%
CCc1ccc(S(=O)(=O)c2nnn(-c3ccc(F)cc3)c2N)cc1	29%	/	/	2%	-3%[59 µM]	1%
CN(C)c1ccc(-c2nnn(CC(=O)Nc3ccccc3N3CCOCC3)n2)cc1	-18%	-1%	-1%	?	50µM*	?
c1ccc(Nc2ccccn2)cc1	?	6%	24µM*	1%	6%[59 µM]	22µM*
CC(C)(C)c1ccc(-c2n[nH]c(=S)n2C2CCCC2)cc1	16%	5%	-17%	2%	7.9µM*	?
Cc1ccc(CN2C(=O)C(CC(C)C)Nc3ncnc(N4CCN(c5ccccn5)CC4)c32)cc1 (stereo not given)	19%	/	-18%	?	?	79µM*
Cn1cnnc1SCC(=O)NN1C(=O)NC(C)(c2ccccc2)C1=O (stereo not given)	26%	5%	5%	-30%	22µM*	-11%
Cc1cccn2c(=O)c3cc(C(=O)NC4CCCC4)c(=N)n(CCCN4CCOCC4)c3nc12	-23%	7%	-12%	-9%	-2%[59 µM]	-27%
COc1ccc(N2CCN(C(=O)CCc3nnc4ccc(N5CCC(C)CC5)nn34)CC2)cc1	8%[57 µM]	-6%	0%	-28%	-16%	-17%
COc1cccc(OCc2cc(/C=N/Nc3ccc(C(=O)O)cc3)ccc2OC)c1	16%	-5%	?	56µM*	?	56µM*
C=CC(=O)Nc1cccc(N(C)c2ccnc(Nc3ccc(N4CCN(C)CC4)cc3)n2)c1	50µM*	/	-14%	/	/	14µM*
C=CCSc1n[nH]c2nc3c(c(=O)n12)C1(CCCC1)Cc1ccccc1-3	39%	21%	?	12%	50µM*	-10%
SMILES	HP1b chromo inh	Sfp inh	PLK1 PBD block	BAZ2B block	G9a inh	JMJD2A Tudor inh
CCOc1ccc(-c2nn[nH]n2)cc1OCC	21%	-6%	3%	8%	?	-3%
Cc1cccc(Oc2cc([N+](=O)[O-])cc3c2C(=O)Nc2ccccc2O3)c1	-9%	3%	9%	?	-15%	?
Cc1cc(=O)[nH]c(SCC(=O)OCc2ccccc2)c1C#N	-7%	10%	21µM*	2%	-6%[0.501 µM]	?
Cc1ccc(-c2nnn(CC(=O)N(CC(=O)NCCC(C)C)c3ccc(F)cc3)n2)cc1	30%	/	/	-3%	8%[59 µM]	-6%
COc1ccc(N=Cc2c(O)c3ccccc3n2C(C)=O)cc1	71%	18µM*	22%	-17%	25µM*	10%
C[C@@H](CN1c2ccccc2Sc2ccccc21)N(C)C	/	-1%	/	/	?	/
Nc1nc(CN2CCN(c3ccccn3)CC2)nc(Nc2ccc(Cl)cc2)n1	13%	10%	-9%	50µM*	50µM*	?
COC(=O)c1ccc(NC(=O)c2c(-c3ccccc3)c(-c3ccccc3)nn(C)c2=O)cc1	3%	/	/	-19%	?	-20%
CCc1nnc(NC(=O)c2ccc(S(=O)(=O)N(CCOC)CCOC)cc2)o1	42%	?	-3%	28µM*	4µM*	45µM*
CCOc1ccc(C2C(=O)N(C3CCCCCC3)CC(=O)N2Cc2ccc(C)cc2)cc1OC (stereo not given)	18%	/	/	-18%	-4%[59 µM]	-31%
O=C1CCCCN1CCC(=O)N1CCCC(Nc2ccc(F)c(F)c2)C1 (stereo not given)	34%	13%	-8%	-6%	/	1%
Cc1n[nH]c(=S)n1Cc1ccccc1	21%	-1%	-24%	-15%	35µM*	?
CC(C)C[C@@H](CC(=O)N[C@@H](CCC(=O)O)CC(=O)O)NC(=O)[C@@H]1CNCC[C@H]1NC(=O)C[C@H](CCCN)NC(=O)C[C@H](CO)NC(=O)[C@@H]1CCCC[C@H]1N	/	-2%	/	/	/	/
C/C(CCC1CC(C)(C)OC1=O)=N\NC(N)=S (stereo not given)	-8%	45µM*	4%	?	8.9µM*	79µM*
Cc1nc2ccccc2c(=O)n1/N=C/c1c(O)ccc2ccccc12	-18%	0%	-15%	25µM*	32µM*	-30%
S=C(NCCCN(Cc1ccc(Cl)cc1)c1ccc(-c2ccccc2)cn1)NCCCN(Cc1ccc(Cl)cc1)c1ccc(-c2ccccc2)cn1	-7%	/	/	/	/	?
CC(C)(C)OC(=O)CNC(=O)c1nc[nH]c1C(=O)N1CCN(C(=O)OC(C)(C)C)CC1	24%	13%	-2%	-7%	79µM*	-3%
C=CC(N)CCC(=O)O (stereo not given)	/	14%	/	/	?	/
CC(=O)Nc1ccc(C2Nc3ccccc3C(=O)N2C2CCCCC2)cc1 (stereo not given)	23%	12%	-2%	/	-8%[59 µM]	-9%
